# Columns and labels:
# Format in all cases: functional
# [1] = target: Solute carrier family 2, facilitated glucose transporter member 1 (Homo sapiens) (UniProt P11166); experiment: ST_JUDE_LEISH: Cytotoxicity at 2uM final concentration against transgenic Leishmania Mexicana promastigotes LmGLUT1 that are glucose transport deficient and complemented with the human glucose transporter GLUT1. Activity is measured by DNA content using SYBR green in vitro
# [2] = target: Hexose transporter 1 (Plasmodium falciparum) (UniProt O97467); experiment: ST_JUDE_LEISH: Cytotoxicity at 2uM final concentration against transgenic Leishmania Mexicana promastigotes LmPfHT that are glucose transport deficient and complemented with the Plasmodium falciparum hexose transporter. Activity is measured by DNA content using SYBR green in vitro
# [3] = target: Glucose transporter (Leishmania mexicana) (UniProt O61059); experiment: ST_JUDE_LEISH: Cytotoxicity at 2uM final concentration against transgenic Leishmania Mexicana promastigotes LmGT2 that are glucose transport deficient and complemented with the L. Mexicana glucose transporter 2. Activity is measured by DNA content using SYBR green in vitro
# Sequence of Solute carrier family 2, facilitated glucose transporter member 1 (Homo sapiens) (P11166 whole entry): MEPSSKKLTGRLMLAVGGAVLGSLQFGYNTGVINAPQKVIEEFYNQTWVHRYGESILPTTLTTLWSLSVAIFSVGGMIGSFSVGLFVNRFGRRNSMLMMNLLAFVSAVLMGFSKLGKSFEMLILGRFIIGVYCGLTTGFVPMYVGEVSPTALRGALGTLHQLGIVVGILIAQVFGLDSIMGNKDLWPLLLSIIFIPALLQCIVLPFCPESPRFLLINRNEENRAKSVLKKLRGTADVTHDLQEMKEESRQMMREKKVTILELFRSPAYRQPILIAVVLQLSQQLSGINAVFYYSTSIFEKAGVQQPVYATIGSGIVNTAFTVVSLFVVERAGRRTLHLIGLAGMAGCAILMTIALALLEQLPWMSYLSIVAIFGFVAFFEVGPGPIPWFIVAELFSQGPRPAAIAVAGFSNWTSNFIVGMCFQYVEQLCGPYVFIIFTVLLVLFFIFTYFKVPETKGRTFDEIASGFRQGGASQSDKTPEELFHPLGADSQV
smiles,measurement,setting,value
CNC(=O)Cc1ccc(C(=O)Nc2cccc(-c3ccc(-c4nc5cccc(C)c5[nH]4)s3)c2)cc1,inhibition,[1],3.65%
same,inhibition,[2],2.74%
same,inhibition,[3],1.79%
CC1(C)CN(CCC2CCC(NC(=O)/C=C/c3ccccc3F)CC2)Cc2ccc(C#N)cc21 (stereo unspecified),inhibition,[1],3.59%
same,inhibition,[2],1%
same,inhibition,[3],1.48%
CCCC(C)NC[C@@H](O)[C@H](Cc1ccccc1)NC(=O)c1cc(C2CCCC2)cc(N2CCCCS2(=O)=O)c1 (stereo partly specified),inhibition,[1],3.4%
same,inhibition,[2],3.66%
same,inhibition,[3],2.98%
O=C(Nc1cccc(C(F)(F)F)c1)c1cccc2nc(C(F)(F)F)[nH]c12,inhibition,[1],19.4%
same,inhibition,[2],24.2%
same,inhibition,[3],15%
CS(=O)(=O)CCNCc1ccc(-c2ccc3ncnc(Nc4ccc(OCc5ccccc5)c(Cl)c4)c3c2)o1,inhibition,[1],-0.18%
same,inhibition,[2],-1.51%
same,inhibition,[3],-1.49%
CC(=O)Nc1ccc(C(=O)Nc2cccc(-c3cccc(-c4nc5cc(C(F)(F)F)ccc5[nH]4)c3)c2)cn1,inhibition,[1],-0.64%
same,inhibition,[2],-2.32%
same,inhibition,[3],-1.64%
N#Cc1ccc(C(=O)NC2CCN(CCCCCNC(=O)/C=C/c3ccc(Cl)c(Cl)c3)CC2)cc1,inhibition,[1],0.08%
same,inhibition,[2],1.46%
same,inhibition,[3],-1.31%
Cc1ccccc1C1CCN(C2CCC(NC(=O)/C=C/c3cccc(Cl)c3)CC2)CC1 (stereo unspecified),inhibition,[1],-2.09%
same,inhibition,[2],-2.1%
same,inhibition,[3],-3.2%
Cc1nnsc1C(=O)Nc1ccc(-c2cccc(-c3nc4cc(F)ccc4[nH]3)c2)cc1,inhibition,[1],1.36%
same,inhibition,[2],1.3%
same,inhibition,[3],-2.69%
COc1cc(C)nc2ccc(NC(=O)Nc3ccccc3[N+](=O)[O-])cc12,inhibition,[1],2.28%
same,inhibition,[2],0.56%
same,inhibition,[3],1.8%
COc1cc2c(cc1S(=O)(=O)c1ccc(NC(=O)c3cc4ccccc4s3)cc1)CCN(C)CC2,inhibition,[1],-1.48%
same,inhibition,[2],3.2%
same,inhibition,[3],1.94%
COc1ccc(CNCc2cccc(-c3cccc(-c4nc5ccccc5[nH]4)c3)c2)cc1,inhibition,[1],7.86%
same,inhibition,[2],4.28%
same,inhibition,[3],3.04%
Cc1cccc2nc(-c3cccc(-c4cccc(NC(=O)CN5CCN(C)CC5)c4)c3)[nH]c12,inhibition,[1],8.23%
same,inhibition,[2],7.52%
same,inhibition,[3],6.83%
N#Cc1ccc(C(=O)Nc2ccc(Cl)c(N3CCN(CCc4ccccc4)CC3)c2)cc1,inhibition,[1],8.77%
same,inhibition,[2],7.95%
same,inhibition,[3],7.85%
O=C(/C=C/c1ccc(Cl)c(Cl)c1)NCCCCCN1CCC(NC(=S)Nc2cccc(Cl)c2)CC1,inhibition,[1],2.06%
same,inhibition,[2],0.6%
same,inhibition,[3],-0.54%
Cc1cccc2nc(-c3ccc(-c4cccc(NC(=O)c5cncn5C)c4)s3)[nH]c12,inhibition,[1],0.66%
same,inhibition,[2],2.43%
same,inhibition,[3],-2.47%
CCn1c(-c2nonc2N)nc2c(-c3cccc(NC(=O)Nc4ccccc4Cl)c3)ncc(OCCCN)c21,inhibition,[1],-1.06%
same,inhibition,[2],-1.1%
same,inhibition,[3],-0.34%
COc1cc(Br)c(NC(=O)Nc2ccc(C(F)(F)F)c(O[C@@H]3CCN(C)C3)c2)cc1OC,inhibition,[1],2.53%
same,inhibition,[2],2.26%
same,inhibition,[3],1.55%
Cc1c(C)n(C2CCCCC2)c2ncnc(OC3CCN(CC(=O)N4CCCC4)CC3)c12,inhibition,[1],1.06%
same,inhibition,[2],3.02%
same,inhibition,[3],1.38%
Nc1ncc(-c2ccsc2)c2ccc(-c3cnc[nH]3)cc12,inhibition,[1],1.46%
same,inhibition,[2],0.14%
same,inhibition,[3],-0.37%
COc1ccc(NC(=O)c2ccc(Br)c(C)c2)cc1N1CCN(Cc2ccccc2)CC1,inhibition,[1],1.57%
same,inhibition,[2],0.13%
same,inhibition,[3],-0.04%
COc1nc2c(CCN3CC[C@H](NCc4cc(C#N)c5c(c4)CCO5)[C@H](O)C3)ccnc2cc1F,inhibition,[1],8.01%
same,inhibition,[2],8.15%
same,inhibition,[3],0.58%
CC(C)COc1ccc(Cl)cc1Cc1ccc(-c2nc3c(F)cccc3[nH]2)o1,inhibition,[1],0.36%
same,inhibition,[2],0.7%
same,inhibition,[3],2.89%
N#Cc1ccc(Sc2nnc(-c3ccccc3Cl)n2CC2CCCCC2)cc1[N+](=O)[O-],inhibition,[1],2.9%
same,inhibition,[2],3.12%
same,inhibition,[3],0.82%
CCCN1CCN(CCCNc2c3ccccc3nc3ccccc23)CC1,inhibition,[1],73.1%
same,inhibition,[2],78.2%
same,inhibition,[3],65.1%
CC(=O)Nc1cccc(CN(Cc2ccc(-c3ccc(CNCc4cccnc4)cn3)cc2)C(=O)Cc2cccnc2)c1,inhibition,[1],14.6%
same,inhibition,[2],10.7%
same,inhibition,[3],14%
CC(C)c1sc(N2CCN(C)CC2)nc1C(=O)Nc1cccc2c1CCCC2,inhibition,[1],0.42%
same,inhibition,[2],1.67%
same,inhibition,[3],1.79%
CCCCCCN1CCC(NCc2cccc3ccccc23)CC1,inhibition,[1],7.18%
same,inhibition,[2],12.1%
same,inhibition,[3],13.7%
CCN(CC)c1nc(Nc2cc(C)ccc2C)nc(Nc2ccccc2O)n1,inhibition,[1],4.16%
same,inhibition,[2],5.53%
same,inhibition,[3],4%
CCc1c(C)nc(-n2nc(C)cc2NC(=O)CC(c2ccccc2)c2ccccc2)[nH]c1=O,inhibition,[1],-2.32%
same,inhibition,[2],-2.23%
same,inhibition,[3],-4.35%
CCCCCOc1ccc(/N=C2\C=C(O)C(=O)c3ccccc32)cc1,inhibition,[1],1.82%
same,inhibition,[2],2.9%
same,inhibition,[3],2.17%
COc1cc(NC(=O)/C=C/c2ccccc2OC(F)(F)F)cc(OCCN2CCN(CCN3CCOCC3)CC2)c1,inhibition,[1],3.4%
same,inhibition,[2],3.05%
same,inhibition,[3],2.34%

# Source: ChEMBL document CHEMBL3433997, “St. Jude Leishmania screening dataset” (2016)
